{
  "source": "the supplement of paper PMC11006884",
  "note": "The full data set covers some 6,500 targets. This sample favours those with a hit. About 2% of all pairs of compound and target were hits. Values without a mark were called inactive.",
  "data": [
    {"compound": "COC(=O)C#Cc1ccccc1 [methyl 3-phenylpropiolate]", "test": "log2 ratio of iodoacetamide-alkyne labeling of the cysteine site, DMSO over compound (competition); higher = stronger covalent engagement of the cysteine by the compound, active = 1 or more", "details": "500 µM; treatment time 1 h; system: HEK293T cell lysate", "how_it_was_run": "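For each cysteine, the log2 competition ratio is mean control-channel reporter intensity over mean compound-channel reporter intensity. HEK293T lysate (2 mg/mL) was exposed to vehicle or electrophile (500 µM, 1 h, ambient temperature), labelled with iodoacetamide alkyne (1 h), clicked to sCIP-TMT reagents, digested overnight with trypsin at 37 °C, streptavidin-enriched and analysed by Orbitrap Eclipse LC-MS/MS with FAIMS and FragPipe. Cysteines quantified in only one of three replicates, each with duplicate channels, were excluded.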", "values": [
      {"target": "SEC23A C432 (UniProt Q15436)", "log2 ratio of iodoacetamide-alkyne labeling": 0.163},
      {"target": "NSUN2 C184 (UniProt Q08J23)", "log2 ratio of iodoacetamide-alkyne labeling": -0.0329},
      {"target": "PIN1 C57 (UniProt Q13526)", "sequence (Q13526 whole entry, looked up)": "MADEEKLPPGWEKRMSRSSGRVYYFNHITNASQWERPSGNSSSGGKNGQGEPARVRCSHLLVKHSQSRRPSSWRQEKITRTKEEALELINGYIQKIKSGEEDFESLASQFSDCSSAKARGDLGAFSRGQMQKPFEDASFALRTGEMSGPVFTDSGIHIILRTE", "log2 ratio of iodoacetamide-alkyne labeling": -0.187},
      {"target": "UniProt P60891_C230", "log2 ratio of iodoacetamide-alkyne labeling": 0.704},
      {"target": "LLGL1 C697 (UniProt Q15334)", "log2 ratio of iodoacetamide-alkyne labeling": 0.999},
      {"target": "NCAPD2 C1249 (UniProt Q15021)", "sequence (Q15021 whole entry, looked up)": "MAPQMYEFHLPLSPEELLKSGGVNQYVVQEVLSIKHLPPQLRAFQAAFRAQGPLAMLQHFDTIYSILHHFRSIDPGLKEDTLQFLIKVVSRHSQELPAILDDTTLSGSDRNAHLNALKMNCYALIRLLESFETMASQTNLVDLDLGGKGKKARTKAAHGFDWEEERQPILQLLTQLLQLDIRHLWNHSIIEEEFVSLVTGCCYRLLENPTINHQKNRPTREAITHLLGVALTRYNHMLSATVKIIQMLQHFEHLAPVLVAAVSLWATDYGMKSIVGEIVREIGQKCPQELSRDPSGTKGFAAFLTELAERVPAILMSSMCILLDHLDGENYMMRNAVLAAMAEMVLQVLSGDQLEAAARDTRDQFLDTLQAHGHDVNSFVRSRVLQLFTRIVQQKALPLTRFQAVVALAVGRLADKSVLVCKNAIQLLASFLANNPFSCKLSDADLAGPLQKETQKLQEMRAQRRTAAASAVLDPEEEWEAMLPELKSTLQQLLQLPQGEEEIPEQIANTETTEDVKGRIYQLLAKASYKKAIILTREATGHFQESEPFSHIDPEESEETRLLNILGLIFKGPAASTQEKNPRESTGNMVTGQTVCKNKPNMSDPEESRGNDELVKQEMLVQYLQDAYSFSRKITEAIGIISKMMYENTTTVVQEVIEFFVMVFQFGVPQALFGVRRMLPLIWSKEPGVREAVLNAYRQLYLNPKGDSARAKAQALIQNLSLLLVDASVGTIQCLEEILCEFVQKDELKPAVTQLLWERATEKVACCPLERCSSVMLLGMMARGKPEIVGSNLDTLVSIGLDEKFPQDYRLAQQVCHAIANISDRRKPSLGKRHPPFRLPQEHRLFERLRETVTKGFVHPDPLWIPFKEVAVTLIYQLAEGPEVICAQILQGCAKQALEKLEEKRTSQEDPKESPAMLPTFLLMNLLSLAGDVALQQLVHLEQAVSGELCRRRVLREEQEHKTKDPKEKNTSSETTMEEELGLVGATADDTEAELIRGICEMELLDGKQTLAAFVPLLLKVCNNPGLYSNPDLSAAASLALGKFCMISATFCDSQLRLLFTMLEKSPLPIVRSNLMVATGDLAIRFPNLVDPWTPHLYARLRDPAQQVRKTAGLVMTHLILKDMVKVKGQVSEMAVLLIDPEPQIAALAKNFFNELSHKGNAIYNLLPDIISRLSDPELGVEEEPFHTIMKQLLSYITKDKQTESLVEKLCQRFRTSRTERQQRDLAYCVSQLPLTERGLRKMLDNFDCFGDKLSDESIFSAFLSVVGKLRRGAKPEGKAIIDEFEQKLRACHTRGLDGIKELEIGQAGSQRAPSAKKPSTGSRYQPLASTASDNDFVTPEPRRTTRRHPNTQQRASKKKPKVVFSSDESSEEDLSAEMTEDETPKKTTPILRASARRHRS", "log2 ratio of iodoacetamide-alkyne labeling": 0.179},
      {"target": "SPTAN1 C1622 (UniProt Q13813)", "log2 ratio of iodoacetamide-alkyne labeling": -0.0196},
      {"target": "UniProt P62306_C66", "log2 ratio of iodoacetamide-alkyne labeling": 0.0671},
      {"target": "CLTC C870 (UniProt Q00610)", "log2 ratio of iodoacetamide-alkyne labeling": 0.621},
      {"target": "RPL18 C134 (UniProt Q07020)", "log2 ratio of iodoacetamide-alkyne labeling": 0.213},
      {"target": "UniProt Q02040_C549", "log2 ratio of iodoacetamide-alkyne labeling": "1.74 (active)"},
      {"target": "UniProt P78527_C4061", "log2 ratio of iodoacetamide-alkyne labeling": 0.465},
      {"target": "UniProt P62241_C71", "log2 ratio of iodoacetamide-alkyne labeling": 0.335},
      {"target": "PITRM1 C313 (UniProt Q5JRX3)", "log2 ratio of iodoacetamide-alkyne labeling": 0.195},
      {"target": "CASP8 C360 (UniProt Q14790)", "log2 ratio of iodoacetamide-alkyne labeling": "1.2 (active)"},
      {"target": "UniProt P62244_C72", "log2 ratio of iodoacetamide-alkyne labeling": 0.177},
      {"target": "UniProt Q12905_C37", "log2 ratio of iodoacetamide-alkyne labeling": 0.0335},
      {"target": "DIP2A C6 (UniProt Q14689)", "log2 ratio of iodoacetamide-alkyne labeling": "1.75 (active)"},
      {"target": "UniProt P62753_C12", "log2 ratio of iodoacetamide-alkyne labeling": 0.196},
      {"target": "UniProt Q00341_C948", "log2 ratio of iodoacetamide-alkyne labeling": 0.167},
      {"target": "AP1B1 C129 (UniProt Q10567)", "log2 ratio of iodoacetamide-alkyne labeling": 0.414},
      {"target": "NFKB2 C57 (UniProt Q00653)", "log2 ratio of iodoacetamide-alkyne labeling": "1.24 (active)"},
      {"target": "GTF2I C80 (UniProt P78347)", "sequence (P78347 whole entry, looked up)": "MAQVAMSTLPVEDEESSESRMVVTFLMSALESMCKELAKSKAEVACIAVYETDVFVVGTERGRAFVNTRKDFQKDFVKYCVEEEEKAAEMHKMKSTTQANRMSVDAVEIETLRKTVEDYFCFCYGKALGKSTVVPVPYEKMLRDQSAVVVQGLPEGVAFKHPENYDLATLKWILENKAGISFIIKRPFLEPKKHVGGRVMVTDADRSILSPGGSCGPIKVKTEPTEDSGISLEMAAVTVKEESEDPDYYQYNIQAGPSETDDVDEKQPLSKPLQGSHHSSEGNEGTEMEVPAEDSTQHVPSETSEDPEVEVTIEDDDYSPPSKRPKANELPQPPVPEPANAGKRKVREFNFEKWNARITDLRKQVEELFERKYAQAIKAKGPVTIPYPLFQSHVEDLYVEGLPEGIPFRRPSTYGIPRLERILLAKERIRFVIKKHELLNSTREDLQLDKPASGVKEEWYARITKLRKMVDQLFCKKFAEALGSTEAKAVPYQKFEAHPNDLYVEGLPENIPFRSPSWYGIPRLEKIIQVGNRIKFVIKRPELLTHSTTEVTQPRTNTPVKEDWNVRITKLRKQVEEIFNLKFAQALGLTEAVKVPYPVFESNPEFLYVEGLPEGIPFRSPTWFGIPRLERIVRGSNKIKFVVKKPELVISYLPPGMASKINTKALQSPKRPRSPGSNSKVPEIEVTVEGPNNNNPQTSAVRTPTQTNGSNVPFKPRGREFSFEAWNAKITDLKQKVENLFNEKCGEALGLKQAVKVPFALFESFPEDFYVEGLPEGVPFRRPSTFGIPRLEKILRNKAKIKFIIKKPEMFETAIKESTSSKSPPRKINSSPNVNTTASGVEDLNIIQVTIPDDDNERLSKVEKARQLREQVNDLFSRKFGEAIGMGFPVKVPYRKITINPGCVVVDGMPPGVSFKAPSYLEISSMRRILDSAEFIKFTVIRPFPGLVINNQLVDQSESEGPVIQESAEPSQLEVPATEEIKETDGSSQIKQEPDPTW", "log2 ratio of iodoacetamide-alkyne labeling": 0.0358},
      {"target": "MARS C38 (UniProt P56192)", "log2 ratio of iodoacetamide-alkyne labeling": 0.14},
      {"target": "NUP98 C1312 (UniProt P52948)", "sequence (P52948 whole entry, looked up)": "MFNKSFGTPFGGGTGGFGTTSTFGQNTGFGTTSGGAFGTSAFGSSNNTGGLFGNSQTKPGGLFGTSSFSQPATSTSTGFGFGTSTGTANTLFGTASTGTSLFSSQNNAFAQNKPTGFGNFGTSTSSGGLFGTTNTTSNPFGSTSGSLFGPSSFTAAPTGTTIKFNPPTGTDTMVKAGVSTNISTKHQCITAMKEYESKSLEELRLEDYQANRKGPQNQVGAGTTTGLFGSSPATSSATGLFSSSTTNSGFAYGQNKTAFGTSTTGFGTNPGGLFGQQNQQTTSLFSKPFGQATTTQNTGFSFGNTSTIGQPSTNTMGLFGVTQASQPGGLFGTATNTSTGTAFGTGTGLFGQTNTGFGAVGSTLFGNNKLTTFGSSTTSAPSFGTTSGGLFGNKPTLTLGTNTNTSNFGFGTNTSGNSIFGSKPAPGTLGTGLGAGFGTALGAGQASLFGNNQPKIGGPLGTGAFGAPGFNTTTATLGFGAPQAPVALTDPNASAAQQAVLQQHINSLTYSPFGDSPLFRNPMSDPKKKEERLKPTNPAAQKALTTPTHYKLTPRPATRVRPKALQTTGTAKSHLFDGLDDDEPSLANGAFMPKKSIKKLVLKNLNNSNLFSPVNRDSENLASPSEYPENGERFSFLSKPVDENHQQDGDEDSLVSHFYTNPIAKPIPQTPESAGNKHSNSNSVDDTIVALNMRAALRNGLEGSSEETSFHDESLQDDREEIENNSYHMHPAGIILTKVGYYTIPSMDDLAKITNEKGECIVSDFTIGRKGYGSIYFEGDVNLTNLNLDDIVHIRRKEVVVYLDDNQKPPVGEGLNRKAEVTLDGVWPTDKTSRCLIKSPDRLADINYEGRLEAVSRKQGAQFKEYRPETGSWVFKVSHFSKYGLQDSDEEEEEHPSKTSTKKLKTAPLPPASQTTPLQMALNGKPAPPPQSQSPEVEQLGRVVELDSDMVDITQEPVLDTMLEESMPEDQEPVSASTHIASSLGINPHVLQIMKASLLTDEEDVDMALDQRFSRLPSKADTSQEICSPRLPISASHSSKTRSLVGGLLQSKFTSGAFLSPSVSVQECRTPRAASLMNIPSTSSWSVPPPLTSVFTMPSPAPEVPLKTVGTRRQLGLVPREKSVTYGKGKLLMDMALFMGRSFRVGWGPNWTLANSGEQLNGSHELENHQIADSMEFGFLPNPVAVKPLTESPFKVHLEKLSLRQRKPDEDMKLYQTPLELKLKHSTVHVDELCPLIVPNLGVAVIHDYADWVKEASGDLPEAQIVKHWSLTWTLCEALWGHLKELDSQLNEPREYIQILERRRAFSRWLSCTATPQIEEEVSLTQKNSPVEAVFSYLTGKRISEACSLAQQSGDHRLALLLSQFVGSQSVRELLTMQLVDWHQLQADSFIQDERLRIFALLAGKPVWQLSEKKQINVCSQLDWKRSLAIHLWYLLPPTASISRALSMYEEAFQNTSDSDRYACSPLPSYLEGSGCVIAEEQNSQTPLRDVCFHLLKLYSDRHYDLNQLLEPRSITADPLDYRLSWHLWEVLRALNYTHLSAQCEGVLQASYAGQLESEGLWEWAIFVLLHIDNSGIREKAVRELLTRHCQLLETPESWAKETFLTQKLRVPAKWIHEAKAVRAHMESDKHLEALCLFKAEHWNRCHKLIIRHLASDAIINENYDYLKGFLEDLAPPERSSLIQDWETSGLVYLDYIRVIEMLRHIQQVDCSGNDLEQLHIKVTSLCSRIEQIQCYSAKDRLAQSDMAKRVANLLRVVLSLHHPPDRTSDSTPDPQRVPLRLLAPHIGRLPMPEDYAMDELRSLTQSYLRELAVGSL", "log2 ratio of iodoacetamide-alkyne labeling": 0.426},
      {"target": "EEF1A2 C326 (UniProt Q05639)", "sequence (Q05639 whole entry, looked up)": "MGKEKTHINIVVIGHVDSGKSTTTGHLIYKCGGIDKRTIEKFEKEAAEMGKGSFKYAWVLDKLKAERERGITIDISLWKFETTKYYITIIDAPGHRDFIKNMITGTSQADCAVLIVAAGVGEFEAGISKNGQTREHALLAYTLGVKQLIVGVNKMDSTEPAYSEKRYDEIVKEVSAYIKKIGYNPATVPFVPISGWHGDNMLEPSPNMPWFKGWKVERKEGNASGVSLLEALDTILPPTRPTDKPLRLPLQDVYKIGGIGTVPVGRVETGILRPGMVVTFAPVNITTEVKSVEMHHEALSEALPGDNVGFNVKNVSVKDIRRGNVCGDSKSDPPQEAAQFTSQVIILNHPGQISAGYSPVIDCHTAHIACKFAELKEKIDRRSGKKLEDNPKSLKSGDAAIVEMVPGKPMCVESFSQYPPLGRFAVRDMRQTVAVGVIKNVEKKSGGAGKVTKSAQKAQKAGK", "log2 ratio of iodoacetamide-alkyne labeling": 0.25},
      {"target": "UniProt Q13247_C121", "log2 ratio of iodoacetamide-alkyne labeling": -0.0624},
      {"target": "GABPA C338 (UniProt Q06546)", "log2 ratio of iodoacetamide-alkyne labeling": 0.308},
      {"target": "LRRFIP1 C14 (UniProt Q32MZ4)", "log2 ratio of iodoacetamide-alkyne labeling": 0.0967},
      {"target": "UniProt P60891_C41", "log2 ratio of iodoacetamide-alkyne labeling": -0.0365},
      {"target": "UniProt P62834_C141", "log2 ratio of iodoacetamide-alkyne labeling": 0.00921},
      {"target": "PCM1 C957 (UniProt Q15154)", "log2 ratio of iodoacetamide-alkyne labeling": "2.43 (active)"},
      {"target": "SF3A3 C103 (UniProt Q12874)", "log2 ratio of iodoacetamide-alkyne labeling": 0.188},
      {"target": "TCOF1 C1298 (UniProt Q13428)", "log2 ratio of iodoacetamide-alkyne labeling": 0.666},
      {"target": "UniProt P55769_C30", "log2 ratio of iodoacetamide-alkyne labeling": -0.0266}
    ]}
  ]
}
